# Laboratory results from the supplement of paper PMC11732987, “Enantioselective OTUD7B fragment discovery through chemoproteomics screening and high-throughput optimisation” (Communications Chemistry, 2025).
# A number with no mark means an inactive call.
# Columns and labels:
# Experiment in all cases: log2 ratio of Biotin-Ahx-Ub-VS probe labelling (fragment/DMSO); higher = less target engagement (more negative = stronger competition), active = hit call of the paper (q ≤ 0.05, log2 ratio ≤ -1)
# Conditions in all cases: compound concentration: 200 uM; treatment time: 3 h
# USP9X = USP9X (UniProt Q93008)
# In short: (§1)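 Fragment (200 µM) or vehicle was incubated for 3 h with triplicate HEK293T lysate samples of 495 µg, which were then treated with Biotin-Ahx-Ub-VS at 0.5 µM final for 1 h. Labelled DUBs were enriched on NeutrAvidin, digested with LysC and trypsin, and analysed by diaPASEF LC-MS/MS. Values are average log2 fragment/vehicle ratios from an unpaired t-test on global-median-normalised Spectronaut label-free quantities, using proteins with ≥2 unique peptides.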
# UniProt O00487 = target: UniProt O00487
# In short: as §1
# UniProt O00507 = target: UniProt O00507
# In short: as §1
# UniProt P51784 = target: UniProt P51784
# In short: as §1
# UniProt Q5T2D3 = target: T1, UniProt Q5T2D3
# T1 sequence (whole entry): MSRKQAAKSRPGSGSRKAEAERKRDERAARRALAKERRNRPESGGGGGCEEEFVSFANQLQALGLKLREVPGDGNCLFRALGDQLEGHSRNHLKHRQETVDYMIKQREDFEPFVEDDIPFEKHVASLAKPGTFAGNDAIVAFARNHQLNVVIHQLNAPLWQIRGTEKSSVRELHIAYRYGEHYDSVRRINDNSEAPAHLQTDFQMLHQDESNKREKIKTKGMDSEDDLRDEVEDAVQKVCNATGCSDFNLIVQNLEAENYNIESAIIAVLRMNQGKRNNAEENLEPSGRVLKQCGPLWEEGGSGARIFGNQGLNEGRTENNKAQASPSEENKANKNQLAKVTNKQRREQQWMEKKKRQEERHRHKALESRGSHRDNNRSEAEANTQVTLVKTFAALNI
# In short: as §1
# UniProt Q8TE49 = target: T2, UniProt Q8TE49
# T2 sequence (whole entry): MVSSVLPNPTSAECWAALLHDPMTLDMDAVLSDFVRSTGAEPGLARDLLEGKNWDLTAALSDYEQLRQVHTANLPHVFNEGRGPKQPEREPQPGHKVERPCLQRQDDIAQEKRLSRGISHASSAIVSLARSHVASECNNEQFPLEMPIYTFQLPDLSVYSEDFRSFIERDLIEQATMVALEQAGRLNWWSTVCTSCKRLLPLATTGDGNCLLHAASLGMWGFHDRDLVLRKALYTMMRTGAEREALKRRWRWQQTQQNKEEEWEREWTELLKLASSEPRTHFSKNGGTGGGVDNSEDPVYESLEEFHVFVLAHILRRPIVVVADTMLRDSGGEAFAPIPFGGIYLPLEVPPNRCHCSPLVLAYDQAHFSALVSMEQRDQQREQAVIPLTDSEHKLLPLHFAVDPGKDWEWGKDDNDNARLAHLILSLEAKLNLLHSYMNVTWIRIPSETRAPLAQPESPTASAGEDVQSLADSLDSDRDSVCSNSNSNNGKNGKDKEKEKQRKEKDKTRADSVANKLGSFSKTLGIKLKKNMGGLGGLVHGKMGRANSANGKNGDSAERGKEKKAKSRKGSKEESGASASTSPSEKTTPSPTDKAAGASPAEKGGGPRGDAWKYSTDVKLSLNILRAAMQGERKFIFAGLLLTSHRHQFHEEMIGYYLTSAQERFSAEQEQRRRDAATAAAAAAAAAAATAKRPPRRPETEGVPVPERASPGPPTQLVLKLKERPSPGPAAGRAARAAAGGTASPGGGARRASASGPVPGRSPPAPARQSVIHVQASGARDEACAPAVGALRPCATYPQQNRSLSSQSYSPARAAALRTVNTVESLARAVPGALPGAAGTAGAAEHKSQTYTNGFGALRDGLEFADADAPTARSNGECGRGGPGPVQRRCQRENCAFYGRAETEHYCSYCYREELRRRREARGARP
# In short: as §1
# UniProt Q9P2H5 = target: T3, UniProt Q9P2H5
# T3 sequence (whole entry): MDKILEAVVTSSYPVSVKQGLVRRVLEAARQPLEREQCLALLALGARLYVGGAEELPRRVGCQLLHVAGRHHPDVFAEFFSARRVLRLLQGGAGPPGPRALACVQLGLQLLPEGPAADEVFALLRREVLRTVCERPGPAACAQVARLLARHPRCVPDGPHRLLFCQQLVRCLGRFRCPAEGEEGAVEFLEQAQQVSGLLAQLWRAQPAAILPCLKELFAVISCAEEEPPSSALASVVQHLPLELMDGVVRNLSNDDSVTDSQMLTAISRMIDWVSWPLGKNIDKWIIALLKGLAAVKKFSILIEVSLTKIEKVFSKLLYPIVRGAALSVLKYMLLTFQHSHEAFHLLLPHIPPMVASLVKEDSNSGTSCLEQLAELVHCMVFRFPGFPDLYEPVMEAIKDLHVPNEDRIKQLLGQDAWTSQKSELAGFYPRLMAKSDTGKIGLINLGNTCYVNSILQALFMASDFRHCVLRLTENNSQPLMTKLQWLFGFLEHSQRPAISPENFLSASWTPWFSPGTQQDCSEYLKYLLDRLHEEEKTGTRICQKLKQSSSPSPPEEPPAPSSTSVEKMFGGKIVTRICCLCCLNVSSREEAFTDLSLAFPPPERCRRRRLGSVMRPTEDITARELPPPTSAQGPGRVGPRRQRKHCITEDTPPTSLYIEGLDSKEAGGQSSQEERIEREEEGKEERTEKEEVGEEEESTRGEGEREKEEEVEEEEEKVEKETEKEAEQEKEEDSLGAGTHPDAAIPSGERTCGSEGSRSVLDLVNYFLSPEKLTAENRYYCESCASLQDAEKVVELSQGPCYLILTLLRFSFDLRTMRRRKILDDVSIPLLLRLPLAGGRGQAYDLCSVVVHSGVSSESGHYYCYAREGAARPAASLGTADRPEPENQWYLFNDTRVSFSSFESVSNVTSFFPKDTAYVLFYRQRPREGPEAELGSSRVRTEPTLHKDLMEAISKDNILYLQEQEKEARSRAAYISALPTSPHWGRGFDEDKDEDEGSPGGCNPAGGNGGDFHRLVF
# In short: as §1
# UniProt Q9UGI0 = target: T4, UniProt Q9UGI0
# T4 sequence (whole entry): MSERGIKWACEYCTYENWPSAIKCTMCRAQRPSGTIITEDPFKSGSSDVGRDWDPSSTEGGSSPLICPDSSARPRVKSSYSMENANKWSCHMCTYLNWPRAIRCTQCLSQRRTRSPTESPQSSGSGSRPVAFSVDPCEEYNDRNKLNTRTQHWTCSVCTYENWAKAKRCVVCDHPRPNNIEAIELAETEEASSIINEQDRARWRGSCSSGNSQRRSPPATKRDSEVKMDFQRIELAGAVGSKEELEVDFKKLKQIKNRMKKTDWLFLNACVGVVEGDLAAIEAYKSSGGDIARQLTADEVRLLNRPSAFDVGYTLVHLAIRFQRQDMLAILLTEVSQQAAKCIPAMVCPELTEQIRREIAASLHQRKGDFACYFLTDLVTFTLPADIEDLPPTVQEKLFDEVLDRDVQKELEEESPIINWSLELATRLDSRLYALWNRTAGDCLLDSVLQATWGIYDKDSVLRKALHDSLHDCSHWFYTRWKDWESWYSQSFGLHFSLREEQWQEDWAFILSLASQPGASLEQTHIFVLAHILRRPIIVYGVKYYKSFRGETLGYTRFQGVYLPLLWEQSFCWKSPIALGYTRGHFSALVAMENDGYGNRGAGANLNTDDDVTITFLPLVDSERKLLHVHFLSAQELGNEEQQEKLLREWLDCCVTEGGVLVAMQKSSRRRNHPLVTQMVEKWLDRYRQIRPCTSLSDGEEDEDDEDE
# In short: as §1
# YOD1 = target: T5, YOD1 (UniProt Q5VVQ6)
# T5 sequence (whole entry): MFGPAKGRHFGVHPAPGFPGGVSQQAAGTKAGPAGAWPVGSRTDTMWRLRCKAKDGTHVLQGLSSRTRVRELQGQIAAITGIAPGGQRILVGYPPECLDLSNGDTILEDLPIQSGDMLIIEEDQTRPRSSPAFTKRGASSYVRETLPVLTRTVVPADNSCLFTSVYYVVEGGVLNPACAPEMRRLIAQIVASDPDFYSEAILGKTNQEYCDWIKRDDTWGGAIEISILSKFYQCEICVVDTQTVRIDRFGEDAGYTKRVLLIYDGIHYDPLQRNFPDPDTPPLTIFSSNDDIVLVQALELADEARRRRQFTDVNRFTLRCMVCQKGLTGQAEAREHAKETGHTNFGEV
# In short: as §1
# Sequence of UniProt O00507 (O00507 whole entry): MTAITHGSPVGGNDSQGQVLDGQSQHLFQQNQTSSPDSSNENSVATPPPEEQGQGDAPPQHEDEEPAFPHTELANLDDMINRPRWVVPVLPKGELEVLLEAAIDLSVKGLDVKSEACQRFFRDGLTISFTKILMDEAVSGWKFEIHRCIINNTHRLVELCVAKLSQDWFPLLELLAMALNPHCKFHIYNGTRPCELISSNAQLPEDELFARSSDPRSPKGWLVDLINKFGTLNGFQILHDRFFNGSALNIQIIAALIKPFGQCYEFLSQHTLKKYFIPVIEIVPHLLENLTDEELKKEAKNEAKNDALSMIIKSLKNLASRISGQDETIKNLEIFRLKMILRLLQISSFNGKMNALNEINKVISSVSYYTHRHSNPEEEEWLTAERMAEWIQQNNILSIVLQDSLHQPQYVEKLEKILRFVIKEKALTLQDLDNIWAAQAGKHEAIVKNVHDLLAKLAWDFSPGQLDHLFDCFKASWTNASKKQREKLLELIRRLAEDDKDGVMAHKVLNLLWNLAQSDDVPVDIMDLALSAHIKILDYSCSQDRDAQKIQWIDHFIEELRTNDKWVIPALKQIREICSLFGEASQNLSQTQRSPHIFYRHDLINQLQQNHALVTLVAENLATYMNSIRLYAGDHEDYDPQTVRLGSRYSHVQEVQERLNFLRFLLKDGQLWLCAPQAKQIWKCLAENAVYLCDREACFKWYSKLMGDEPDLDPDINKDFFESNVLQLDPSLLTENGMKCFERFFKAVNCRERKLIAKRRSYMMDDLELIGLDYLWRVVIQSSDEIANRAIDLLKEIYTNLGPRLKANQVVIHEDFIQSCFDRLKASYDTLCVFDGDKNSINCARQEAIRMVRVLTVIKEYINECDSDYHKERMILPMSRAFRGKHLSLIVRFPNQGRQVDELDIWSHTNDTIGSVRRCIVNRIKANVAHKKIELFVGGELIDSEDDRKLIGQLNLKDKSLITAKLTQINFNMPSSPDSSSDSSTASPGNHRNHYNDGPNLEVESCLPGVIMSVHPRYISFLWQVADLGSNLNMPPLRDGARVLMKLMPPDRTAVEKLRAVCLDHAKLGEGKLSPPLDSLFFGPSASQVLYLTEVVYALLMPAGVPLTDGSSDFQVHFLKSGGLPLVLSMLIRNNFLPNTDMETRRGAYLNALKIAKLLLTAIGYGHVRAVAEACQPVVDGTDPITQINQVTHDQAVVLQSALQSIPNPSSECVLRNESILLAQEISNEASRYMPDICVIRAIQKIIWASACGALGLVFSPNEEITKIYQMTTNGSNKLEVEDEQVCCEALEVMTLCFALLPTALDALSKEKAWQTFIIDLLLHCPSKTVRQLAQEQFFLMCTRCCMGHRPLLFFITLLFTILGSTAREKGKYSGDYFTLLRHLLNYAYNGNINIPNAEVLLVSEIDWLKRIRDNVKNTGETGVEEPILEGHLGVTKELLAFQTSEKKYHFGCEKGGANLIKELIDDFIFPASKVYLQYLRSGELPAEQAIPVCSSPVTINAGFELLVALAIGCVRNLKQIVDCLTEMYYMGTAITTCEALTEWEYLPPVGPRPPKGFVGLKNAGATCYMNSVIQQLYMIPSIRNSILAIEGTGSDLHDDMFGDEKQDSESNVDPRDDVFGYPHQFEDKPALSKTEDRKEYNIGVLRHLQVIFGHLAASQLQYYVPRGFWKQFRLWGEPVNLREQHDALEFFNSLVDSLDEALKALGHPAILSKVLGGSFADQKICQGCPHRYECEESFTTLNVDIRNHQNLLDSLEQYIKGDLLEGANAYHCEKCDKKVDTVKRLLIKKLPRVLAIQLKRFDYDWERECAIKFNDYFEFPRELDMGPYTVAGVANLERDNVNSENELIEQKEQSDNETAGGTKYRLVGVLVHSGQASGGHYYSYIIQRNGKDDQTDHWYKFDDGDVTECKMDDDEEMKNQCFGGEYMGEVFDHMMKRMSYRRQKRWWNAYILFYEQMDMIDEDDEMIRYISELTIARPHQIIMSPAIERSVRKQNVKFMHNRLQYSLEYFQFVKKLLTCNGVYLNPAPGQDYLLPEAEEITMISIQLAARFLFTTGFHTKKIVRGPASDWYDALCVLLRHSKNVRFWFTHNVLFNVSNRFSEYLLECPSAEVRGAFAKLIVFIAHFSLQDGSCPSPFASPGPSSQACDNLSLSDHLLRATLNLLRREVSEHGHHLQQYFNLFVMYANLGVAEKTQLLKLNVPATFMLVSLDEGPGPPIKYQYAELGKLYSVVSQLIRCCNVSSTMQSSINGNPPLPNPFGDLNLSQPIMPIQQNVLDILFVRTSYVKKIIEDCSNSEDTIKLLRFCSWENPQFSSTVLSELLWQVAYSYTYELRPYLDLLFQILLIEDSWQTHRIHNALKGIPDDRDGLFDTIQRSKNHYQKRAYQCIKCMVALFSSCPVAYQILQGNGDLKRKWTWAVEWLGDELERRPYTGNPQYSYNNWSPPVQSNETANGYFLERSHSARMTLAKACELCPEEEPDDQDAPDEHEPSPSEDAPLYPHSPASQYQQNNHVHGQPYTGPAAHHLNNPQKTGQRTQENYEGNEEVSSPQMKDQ
# Sequence of UniProt O00487 (O00487 whole entry): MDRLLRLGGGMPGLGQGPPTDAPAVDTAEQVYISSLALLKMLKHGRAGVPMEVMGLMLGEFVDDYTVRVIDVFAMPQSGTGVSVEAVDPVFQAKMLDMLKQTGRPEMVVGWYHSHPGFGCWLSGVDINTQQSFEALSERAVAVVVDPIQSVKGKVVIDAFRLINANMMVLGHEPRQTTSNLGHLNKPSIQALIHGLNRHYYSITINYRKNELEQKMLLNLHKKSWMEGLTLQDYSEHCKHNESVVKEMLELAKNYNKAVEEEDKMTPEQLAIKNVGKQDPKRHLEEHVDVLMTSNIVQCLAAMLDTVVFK
# Sequence of UniProt P51784 (P51784 whole entry): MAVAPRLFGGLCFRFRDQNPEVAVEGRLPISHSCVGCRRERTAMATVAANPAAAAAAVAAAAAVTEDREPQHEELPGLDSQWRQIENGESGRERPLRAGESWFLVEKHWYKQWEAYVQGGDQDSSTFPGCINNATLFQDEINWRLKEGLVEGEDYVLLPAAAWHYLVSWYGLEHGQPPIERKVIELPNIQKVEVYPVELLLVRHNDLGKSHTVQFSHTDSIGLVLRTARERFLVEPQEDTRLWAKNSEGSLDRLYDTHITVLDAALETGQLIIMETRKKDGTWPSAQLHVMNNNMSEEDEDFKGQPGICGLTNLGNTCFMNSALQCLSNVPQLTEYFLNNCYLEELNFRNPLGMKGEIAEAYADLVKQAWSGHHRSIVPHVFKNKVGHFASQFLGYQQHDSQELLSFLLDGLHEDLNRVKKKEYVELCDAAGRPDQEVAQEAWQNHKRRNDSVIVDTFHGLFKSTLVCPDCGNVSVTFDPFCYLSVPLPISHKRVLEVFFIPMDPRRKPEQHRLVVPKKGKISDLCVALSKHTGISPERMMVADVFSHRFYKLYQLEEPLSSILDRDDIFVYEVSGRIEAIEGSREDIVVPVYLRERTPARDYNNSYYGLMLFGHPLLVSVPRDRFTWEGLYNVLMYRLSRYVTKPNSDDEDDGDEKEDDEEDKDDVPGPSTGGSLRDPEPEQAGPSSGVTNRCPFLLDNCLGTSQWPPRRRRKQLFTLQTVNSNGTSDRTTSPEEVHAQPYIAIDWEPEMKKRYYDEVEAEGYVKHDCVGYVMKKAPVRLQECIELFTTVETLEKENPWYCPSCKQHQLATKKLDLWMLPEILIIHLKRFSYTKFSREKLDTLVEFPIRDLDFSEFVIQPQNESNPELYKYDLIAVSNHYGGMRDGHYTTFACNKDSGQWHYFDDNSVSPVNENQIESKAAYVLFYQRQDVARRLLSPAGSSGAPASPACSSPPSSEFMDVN
compound,measurement,setting,value
O=C(CCl)Nc1ccc(F)cc1Cl,log2 ratio of Biotin-Ahx-Ub-VS probe labelling,USP9X,-0.538
same,log2 ratio of Biotin-Ahx-Ub-VS probe labelling,UniProt O00487,-0.0503
same,log2 ratio of Biotin-Ahx-Ub-VS probe labelling,UniProt O00507,-0.442
same,log2 ratio of Biotin-Ahx-Ub-VS probe labelling,UniProt P51784,-0.238
same,log2 ratio of Biotin-Ahx-Ub-VS probe labelling,UniProt Q5T2D3,-0.425
same,log2 ratio of Biotin-Ahx-Ub-VS probe labelling,UniProt Q8TE49,-1.35
same,log2 ratio of Biotin-Ahx-Ub-VS probe labelling,UniProt Q9P2H5,-0.211
same,log2 ratio of Biotin-Ahx-Ub-VS probe labelling,UniProt Q9UGI0,-1.18 (active)
same,log2 ratio of Biotin-Ahx-Ub-VS probe labelling,YOD1,-0.759
